Screening results (PubChem)
Shown are actives, neighbours in structure and some others; about 2.4% of the full set was active somewhere.
D2 antagonist = D2 dopamine receptor (human) antagonism; HEK293 TREx D2 cells, calcium flux, dopamine EC80; inhibition, % at 10 µM; actives 2% (n = 340,000); AID 485344; in the data active = inhibition above about 30%; inactive = below that, where a call was filed; note: 0% is about no effect
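Dopamine at EC80 is the agonist stimulus; test compounds precede it by 180 s. Calcium flux read kinetically in a force-coupled, inducible HEK293 T-REx D2 cell line.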
D2 PAM-1 = human D2 receptor positive allosteric modulation; P14416; potentiation, % (test concentration not listed); actives 0.23% (n = 360,000); DiscoveRx D2 beta-arrestin cells, luminescence, 90 min; 100% = 57 uM dopamine signal; in the data active = potentiation above about 50%; inconclusive = mostly about 30% to 49%
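PathHunter beta-arrestin assay in DiscoveRx D2 cells. Compounds were added with an EC20 of dopamine (50 nM final) for 90 min at 37 deg C. Luminescence was read 1 h after detection reagent, with 57 uM dopamine as the EC100 control.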
D2 ag-1 = activates the human D2 dopamine receptor; P14416; DiscoveRx PathHunter D2 beta-arrestin, luminescence, 90 min; 100% = 57 uM dopamine signal; activation, % (test concentration not listed); actives 0.084% (n = 360,000); in the data active = activation above about 40%; inconclusive = between about 15% and that limit
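DiscoveRx PathHunter D2 beta-arrestin cells (2,100/well) attached overnight, then compound-stimulated 90 min at 37 C in HBSS/10 mM HEPES/0.1% Tween-20 buffer; beta-galactosidase complementation read by luminescence after 1 h at ambient temperature. Dopamine 57 uM final (EC100) as control.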
D2 ag-2 = activates the human D2 dopamine receptor. P14416. HEK293 T-REx D2 cells, calcium flux agonist mode. activation, % at 2 µM. actives 0.53% (n = 340,000);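 active = activation over 3 SD above normal in the single-dose calcium agonist read, cut at about 30% in these data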; note: 0% is about no effect
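In this primary screen, compounds producing a positive calcium signal within 180 s of addition to tetracycline-induced, force-coupled HEK293 Trex D2 cells are flagged; cells are dye-loaded with a no-wash calcium kit beforehand.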
D2 PAM-2 = positively modulates the human D2 dopamine receptor allosterically. HEK293 T-REx D2, calcium flux, EC20 dopamine potentiation. potentiation, % at 10 µM. actives 0.34% (n = 340,000). AID 485347;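 active = potentiation over 3 SD above the plate norm, cut at about 30% in these data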; note: 0% is about no effect
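Cells plated with tetracycline inducer and held overnight at 30 C; calcium dye loaded 30–90 min at room temperature; baseline taken, compound added and read 180 s; EC20 dopamine then added and read 180 s.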
D3 ag = D3 receptor agonism confirmed, beta-arrestin readout; shares compounds with D2 ag-2; DiscoveRx D3 beta-arrestin cells, luminescence, 90 min; Potency, µM (doses to about 76.9 µM), without a hit: top-dose activation, hits mostly activators; actives 4% (n = 2,300);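 note: potency is the fitted concentration of half-maximal effect; 100% = dopamine control response; nearly all actives have a fitted effect of over 70% in size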
Target sequence (P35462 whole entry, looked up): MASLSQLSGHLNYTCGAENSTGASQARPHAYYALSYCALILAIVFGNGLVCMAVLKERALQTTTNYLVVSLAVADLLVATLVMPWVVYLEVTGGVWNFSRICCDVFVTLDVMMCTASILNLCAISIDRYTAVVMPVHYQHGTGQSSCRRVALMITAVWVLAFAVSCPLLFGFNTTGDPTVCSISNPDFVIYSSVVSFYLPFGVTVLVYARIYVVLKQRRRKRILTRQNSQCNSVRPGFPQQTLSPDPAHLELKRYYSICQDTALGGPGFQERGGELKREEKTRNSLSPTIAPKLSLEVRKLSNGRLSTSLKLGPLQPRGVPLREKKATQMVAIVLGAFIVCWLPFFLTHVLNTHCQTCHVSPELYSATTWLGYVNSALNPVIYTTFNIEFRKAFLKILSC
D2 ag-3 = D2 receptor agonism, beta-arrestin counterscreen | shares compounds with D2 ag-2 | DiscoveRx PathHunter D2 beta-arrestin, luminescence, 90 min; response scale: percent relative to full dopamine signal | actives 5.9% (n = 2,300) | Potency, µM (highest dose often 76.9 µM), without a hit: at the highest dose activation, actives largely listed as activators | AID 720507; note: potency is the fitted concentration of half-maximal effect; % of control where 0% means no effect; nearly all actives have a fitted effect of over 70% in size
Active calls of the source: *; ? = inconclusive; . = no result shown. Unless noted, calls come from the whole dose curve; as a rule, active = well fitted activation curve with a large enough effect; inconclusive = small, poorly fitted or top-dose-only effect; inactive = flat fitted curve, though single readings scatter.

SMILES	D2 antagonist	D2 PAM-1	D2 ag-1	D2 ag-2	D2 PAM-2	others
Cc1ccc(-c2nn(-c3ccccc3)cc2CO)cc1	2	-3	-2	0	17
O=C(CS(=O)(=O)Cc1ccccc1)Nc1ccc(Br)cc1F	.	-6	-3	.	.
CC(C)CNC(=O)c1cccc(NC(=O)Cc2ccc(Br)cc2)c1	11	-21	9	0	-7
Cc1cccc(C(=O)NCCN2CCN(c3ccccc3)CC2)c1	91*	-21	2	49*	-22	D3 ag=?;D2 ag-3=6%
O=C1CCC(C(=O)N2CCN(c3ccccc3)CC2)CN1CC1CCCCC1 (configuration not stated)	19	-14	6	62*	-24	D3 ag=14%;D2 ag-3=?
CCc1ccccc1N(CC(=O)NC(C)(C)CC)C(=O)CCC(=O)Nc1nccs1	-1	-2	-6	-1	-1
Cc1cc(C)cc(Nc2cc(=O)n(C3CCCCC3)c(=O)[nH]2)c1	6	-1	1	1	3
COc1ccc(S(=O)(=O)Nc2ccccc2OC)cc1NC(=O)Cc1cccs1	-24	-18	1	-1	12
O=c1c2cnn(-c3ccccc3)c2ncn1CCc1ccccc1	6	9	0	65*	-19	D3 ag=-3%;D2 ag-3=-2%
Cc1ccc([N+](=O)[O-])c(OCCCN2CCC(Cc3ccccc3)CC2)c1	.	-8	2	.	.
CN(C)S(=O)(=O)c1cccc(NC(=S)NCCc2ccccn2)c1	24	-11	-3	1	-9
COc1ccc(-c2nc3ccc([N+](=O)[O-])cc3[nH]2)cc1	1	17	3	1	5
COc1ccc(NC(=O)c2ccc(CN3CCN(c4ccccc4)CC3)cc2)cc1OC	71*	-6	?	60*	-22	D3 ag=10%;D2 ag-3=?
CCOC(=O)N1CCC(NC(=O)c2cnn(-c3cccc(C)c3)c2-n2cccc2)CC1	.	.	.	.	2
COC(=O)c1c(NC(C)=O)sc2c1CCN(Cc1ccccc1)C2	-24	-9	0	38*	-21	D3 ag=7%;D2 ag-3=12%
O=C(c1cccs1)N1CCN(C/C=C/c2ccccc2)CC1	69*	-22	5	53*	-24	D3 ag=?;D2 ag-3=?
CN(C)S(=O)(=O)c1cccc(CNCC2COc3ccccc3O2)c1 (configuration not stated)	106*	-8	12	77*	-27	D3 ag=?;D2 ag-3=29%
CCC1(c2ccccc2)NC(=O)N(CC(=O)NNC(=O)CCN2CCN(c3ccccc3)CC2)C1=O (configuration not stated)	89*	-10	12	68*	-41	D3 ag=11%;D2 ag-3=21%
COc1ccc2cc(C#N)c(SCC(=O)N3CC(=O)Nc4ccccc43)nc2c1	.	-8	-4	.	-7
COc1ccc(NC(=O)N(Cc2cc3cc(OC)c(OC)cc3[nH]c2=O)CC2CCCO2)cc1 (configuration not stated)	15	-7	-1	2	-9
COc1ccc(NC(=O)NCCCN2CCN(c3ccccc3F)CC2)cc1	92*	-4	6	82*	-25	D3 ag=?;D2 ag-3=24%
O=C(c1cccc2ccccc12)N1CCC(N2CCN(c3ccccc3)CC2)CC1	75*	16	7	77*	-22	D3 ag=1.4µM*;D2 ag-3=?
CC(C)(C)c1ccc(C(=O)N2CCN(Cc3ccccc3)CC2)cc1	19	-47	-2	17	-13
CC(C)N(Cc1nc(-c2ccccc2)no1)C(=O)c1ccc2c(c1)OCO2	31*	-8	1	-3	4
C=CCc1ccc(OCCOCCN(C)C)c(OC)c1	5	-26	0	0	31*
SMILES	D2 antagonist	D2 PAM-1	D2 ag-1	D2 ag-2	D2 PAM-2	others
O=C(CSc1ncccn1)Nc1cccc2ccccc12	19	2	-1	0	12	D3 ag=-2%;D2 ag-3=-3%
CN(C(=O)c1ccccc1C(=O)OCC(=O)c1ccccc1)c1ccccc1	.	2	2	.	.
Cc1ccc(S(=O)(=O)N2CCN(CCOc3ccccc3)CC2)cc1	16	-16	8	50*	-24	D3 ag=26%;D2 ag-3=10%
O=C(CSC1=N/C(=C/c2ccc(Cl)c(Cl)c2)C(=O)N1c1ccccc1F)NC1CC1	52*	15	-5	1	8	D3 ag=20%;D2 ag-3=5%
c1ccc(N2CCN(Cc3cnc(N4CCOCC4)s3)CC2)cc1	38*	-14	-10	63*	-40	D3 ag=7%;D2 ag-3=?
NC(=O)C1CC(=O)N(c2ccc(OCc3ccc([N+](=O)[O-])cc3)cc2)C1 (configuration not stated)	-12	1	9	0	4
COc1ccc(-c2noc(CCC(=O)NCCN3CCN(c4ccccc4F)CC3)n2)cc1	65*	-32	-1	41*	-27	D3 ag=-1%;D2 ag-3=18%
CCc1noc(C)c1C(=O)NNC(=O)c1cc(OC)cc(OC)c1	-21	-1	0	2	-8	D3 ag=-3%;D2 ag-3=-4%
CC(=NCCc1c(C)[nH]c2ccc(OC(F)(F)F)cc12)C1=C(O)CC(c2ccccc2)CC1=O (configuration not stated)	14	2	11	4	-3	D3 ag=-4%;D2 ag-3=1%
O=C1CN(C(=O)Cc2ccc(F)cc2)C(c2ccccc2)c2cc(Cl)ccc2N1 (configuration not stated)	.	.	.	1	10
COc1ccc(Cl)cc1C(=O)Nc1c2c(nn1-c1ccc(Cl)cc1)CS(=O)(=O)C2	.	.	.	-1	10
CCOc1ccc(NC(=O)CCN2CCN(c3ccccc3F)CC2)cc1	77*	14	?	79*	-20	D3 ag=?;D2 ag-3=?
CCN(CC)CCCNC(=O)c1cc2c(-c3cccc(OC)c3)nn(C)c2s1	-28	-49	0	0	-2
COc1ccc(-c2cc(C(F)(F)F)nc(NCc3ccc(Cl)cc3)n2)cc1	.	.	.	4	-4
N=C(N)N1CCN(Cc2ccccc2)CC1	20	.	.	42*	-18	D3 ag=-5%;D2 ag-3=-3%
CCOc1ccc(NC(=O)NCCN2CCN(c3ccccc3F)CC2)cc1	79*	-8	?	77*	-29	D3 ag=?;D2 ag-3=?
COc1ccc(CCNC(=O)c2ccc3nc(N4CCOCC4)sc3c2)cc1OC	12	5	-4	0	4
